# Measured values published in the supplement of paper PMC6555819.
# How the values were obtained:
# Assay in all cases: PBM binding z-score (relative to random genomic background probes); higher = stronger binding; sequences stand for … in GC…GCGATTGACAGCGTAGAATGAAGG
# [1] = test system: FXR:RXRa (NR concentration 270 nM, RXRa partner concentration 90 nM)
# Procedure, shortened: (§1)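 Ligand-free nuclear receptor dimers were bound for 1 h to custom Agilent 4×180K protein-binding microarrays. Detection used antibodies against each partner (one per run). Binding z-scores rest on regression-normalized fluorescence, with random background probes as the reference.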
# [2] = test system: LXRa:RXRa (NR concentration 270 nM, RXRa partner concentration 90 nM)
# Procedure, shortened: as §1
# [3] = test system: LXRa homodimer (NR concentration 270 nM)
# Procedure, shortened: as §1
# [4] = test system: LXRb:RXRa (NR concentration 270 nM, RXRa partner concentration 90 nM)
# Procedure, shortened: as §1
# [5] = test system: LXRb homodimer (NR concentration 270 nM)
# Procedure, shortened: as §1
# [6] = test system: PPARa:RXRa (NR concentration 270 nM, RXRa partner concentration 90 nM)
# Procedure, shortened: as §1
# [7] = test system: PPARg:RXRa (NR concentration 180 nM, RXRa partner concentration 90 nM)
# Procedure, shortened: as §1
# [8] = test system: PPARg:RXRa 270nM:90nM, anti-RXR (NR concentration 270 nM, RXRa partner concentration 90 nM)
# Procedure, shortened: as §1
# [9] = test system: PPARg:RXRa 30nM:10nM, anti-RXR (NR concentration 30 nM, RXRa partner concentration 10 nM)
# Procedure, shortened: as §1
# [10] = test system: PPARg:RXRa 90nM:30nM, anti-RXR (NR concentration 90 nM, RXRa partner concentration 30 nM)
# Procedure, shortened: as §1
# [11] = test system: PPARg:RXRa DBDmut IVT, anti-RXR (DBD mutation: RXRa K156A/R161A, NR concentration 270 nM, RXRa partner concentration 90 nM)
# Procedure, shortened: as §1
# [12] = test system: PPARg:RXRa IVT, anti-PPARg (NR concentration 270 nM, RXRa partner concentration 90 nM)
# Procedure, shortened: as §1
# [13] = test system: PPARg DBDmut:RXRa IVT, anti-PPARg (DBD mutation: PPARg1 K132A/R137A, NR concentration 270 nM, RXRa partner concentration 90 nM)
# Procedure, shortened: as §1
# [14] = test system: PPARg DBDmut IVT, anti-PPARg (DBD mutation: PPARg1 K132A/R137A, NR concentration 270 nM)
# Procedure, shortened: as §1
# [15] = test system: PPARg homodimer (NR concentration 180 nM)
# Procedure, shortened: as §1
# [16] = test system: PXR:RXRa (NR concentration 270 nM, RXRa partner concentration 90 nM)
# Procedure, shortened: as §1
# [17] = test system: PXR homodimer (NR concentration 270 nM)
# Procedure, shortened: as §1
# [18] = test system: RARa:RXR (NR concentration 270 nM, RXRa partner concentration 90 nM)
# Procedure, shortened: as §1
# [19] = test system: RARa homodimer (NR concentration 270 nM)
# Procedure, shortened: as §1
# [20] = test system: RARb:RXRa (NR concentration 270 nM, RXRa partner concentration 90 nM)
# Procedure, shortened: as §1
Sequence,PBM binding z-score [1],PBM binding z-score [2],PBM binding z-score [3],PBM binding z-score [4],PBM binding z-score [5],PBM binding z-score [6],PBM binding z-score [7],PBM binding z-score [8],PBM binding z-score [9],PBM binding z-score [10],PBM binding z-score [11],PBM binding z-score [12],PBM binding z-score [13],PBM binding z-score [14],PBM binding z-score [15],PBM binding z-score [16],PBM binding z-score [17],PBM binding z-score [18],PBM binding z-score [19],PBM binding z-score [20]
TCTCGGAGGACACGAATGGTCAGAGCTCGACATC,0.104,0.0169,-0.468,-0.483,-0.915,-0.144,0.236,0.78,2.1,1.28,1.33,-0.256,-0.6,-0.622,-0.755,-0.324,-0.617,-0.159,-0.635,1.5
ATCACTAGGTAAGACTCAGTTCAGTGAAGAACGC,0.15,0.00987,0.227,-0.0165,0.239,0.147,0.394,0.383,0.287,0.0779,3.04,2.02,0.271,1.07,0.437,0.891,0.972,0.026,1.03,0.143
CCTGGTTGGTCAGGAGGTCACACACCGGATATGA,3.43,3.17,1.62,3.13,0.647,3.89,2.6,3.31,0.453,1.96,-0.199,2.62,-0.128,-0.135,2.95,3.98,0.67,4.45,1.25,3.44
ATATTTAGGTTACATCCGGGTCATTCAGGCTATG,2.65,4.19,2.61,3.21,1.94,4.28,4.37,4.16,2.28,3.35,6.5,6.04,2.49,3.35,3.88,3.75,3.78,4.29,3.08,2.54
GCTGCTAGGTCAACTGATAGTCAGCTAAAGCTCG,4,2.78,-0.18,1.91,-0.159,3.77,2.91,3.17,0.765,2.41,4.86,4.12,0.166,-1.36,0.644,1.05,-0.294,2.13,-0.287,4.09
AGAATGAGGTTAAGAGCAGGGAAACAGAATACAT,2.07,1.9,-0.281,1.52,-0.266,3.4,1.98,2.15,0.589,1.22,2.72,2.37,0.618,0.293,0.456,1.09,0.121,1.69,-0.0125,1.71
TCATTTAGGTAAACAGGTGAAAGTCCGTAAGTTA,1.47,1.13,0.719,1.04,0.705,2.37,2.24,3.73,4.42,3.99,3.9,3.97,1.38,1.49,1.97,1.01,0.929,1.52,1.74,1.08
